The nature of experiment [1]: blockers of polyQ-driven CASP3 activation – cell-based (AID 1583). As to conditions: polyglutamine-induced caspase-3 activation, cell assay; stronger effect = higher value;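 tested at 10 µM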.
Experiment [2] in a line: yeast 75Q aggregation reduction – 75Q-TubU reporter (AID 1593). As to conditions: Yeast 75Q polyglutamine aggregation reporter.
Experiment [3] in a line: restoration of touch response, mutant HTT neurons – whole organism, C. elegans mechanosensory neurons, N-terminal huntingtin (AID 1599). To be noted: C. elegans polyQ-huntingtin mechanosensory neurons, stronger effect = higher value.
Experiment [4] in a line: blockers of cytochrome c efflux from mitochondria – biochemical, purified mitochondria (AID 1603).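 Note: mouse liver mitochondria challenged with calcium chloride; signal normalized to the plate average as 100%.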 To be noted: stronger effect = lower value.
Experiment [5] can be described thus: polyglutamine aggregate formation blockers (AID 1604). As to conditions: polyglutamine-induced protein aggregation inhibition assay; stronger effect = higher value; tested at 2.5 µM.
Experiment [6] in a line: glutamate transport activators, MN-1 cells, MN-1 cell line (AID 1612).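 Note: tested at 1 µM final; 0% = mean of DMSO vehicle wells on each plate; positive means more glutamate uptake than control and negative means less.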 To be noted: MN-1 motor neuron cells, stronger effect = higher value.
Experiment [7] is described as follows: 75Q-TubH aggregate inhibition, S. cerevisiae, yeast (AID 1616). To be noted: S. cerevisiae 75Q-TubH polyglutamine aggregation suppression; stronger effect = higher value.
Experiment [8] is described as follows: P. berghei load reduction in hepatocytes – cell-based, HepG2, luciferase luminescence, HepG2 viability, primary screen (AID 624349).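 Note: 100% = mean of DMSO negative control wells on the same plate.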 As to conditions: P. berghei liver stage in HepG2, luciferase luminescence, concentration not given here; parasite load remaining: stronger effect = lower value; viability: measured here: HepG2 viability without parasites.
Experiment [9] is described as follows: EMT-state selective cytotoxicity in co-culture – imaging, PC-3E GFP, TEM4-18 mCherry, primary screen (AID 1345086;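 active = compounds killing one labelled cell type while sparing the other, by normalised counts and ratio limits, not self-fluorescent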;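 for all read-outs here: cells exposed to compound for 72 h before imaging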;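 for red/green cell ratio (normalised): normalised mesenchymal count divided by normalised epithelial count so high means epithelial killing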). To be noted: PC-3E GFP / TEM4-18 mCherry co-culture, imaging cell counts, at 1 µM; for red/green cell ratio (normalised): actives lie on both sides, counts scaled to control wells, 1 = unselective.
Experiment [10] can be described thus: viability loss with induced miR-34 in A549 – imaging, A549 dox-inducible miR-34, nuclei and caspase counts, primary screen (AID 1347080;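 active = compounds whose cell count with miR-34 switched on is under 0.7 times the count with it off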). To be noted: A549 miR-34 inducible, Hoechst nuclei count, 48 h.
Experiment [11] is described as follows: GFP-Q80 aggregate reduction, neuronal-like cells, cell-based, NGF-treated PC12, GFPQ80 (AID 1614).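 Note: lower means fewer inclusions and 0 means no inclusions at all.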 To be noted: PC12 NGF-treated GFP-polyQ80 inclusion reduction.
Where [12] appears, read: measured here: epithelial PC-3E GFP cell survival.
The mark [13] stands for this setting: measured here: mesenchymal TEM4-18 mCherry cell survival.
The mark [14] stands for this setting: stronger effect = lower value, cell number ratio, induced over uninduced.
Setting [15] is: measured here: relative caspase fold change +Dox/-Dox.
The mark [16] stands for this setting: measured here: total cells with miR-34 induction, stronger effect = lower value.
Where [17] appears, read: measured here: total cells without miR-34 induction.

“And” between values parts separate entries of the source, which are not always exact repeats. Equal values may be shown once. For some assays here: Potency and affinity values are given separately. The source made the active and inactive calls. Cut-off read from the data, not from the text of the source, unless noted: active = parasite load remaining mostly below about 12% (no sharp cut-off); inactive = mostly above about 10%. Bridge positions count the residues as written; N and C are the ends. Square brackets hold non-standard residues; d marks the D form. Peptide text beside a SMILES is read from it. * marks the point of attachment. ξ: configuration not given here. ξDab(CH2SO3H) = NC(CCNCS(=O)(=O)O)C(=O)O; Heptanoyl(6-Me) = CC(C)CCCCC(=O)*; Dab = NCC[CH](N)C(=O)O

A word on the inhibition: it is the drop in the measured response relative to a control, in per cent. For orientation: viability means a read-out of living cells in per cent, often relative to untreated cells.

On to `CCCCCCCCCCCCC[N+](C)(C)Cc1ccccc1`, for which, in [1], the inhibition came to 73.1%. The molecule also came in with a score in experiment [2] of -0.05. In addition, the rescue above control in experiment [3] came out at 0. Besides, the cytochrome c release ratio in experiment [4] was 5.81. The inhibition of aggregation in experiment [5] came out at 25%. In addition, in [6], the glutamate uptake change is 18.1%. In experiment [7], this molecule gave an aggregation suppression score of -0.017. In addition, in experiment [8], the parasite load remaining was 85.2% (inactive) and -0.62% (inactive). Further, the viability in experiment [8] is 75.6% and 58.8%. Besides, the red/green cell ratio (normalised) in experiment [9] is 0.62 (inactive). The normalised cell number in [9] (setting [12]) was determined as 0.83; in experiment [9] (setting [13]) it was 0.51. Also, the fold change is 0.898 (inactive) in [10] (setting [14]) and 1.61 in [10] (setting [15]). In addition, the values for the cell count in experiment [10] (setting [16]) and in experiment [10] (setting [17]) were 74.5 and 83, respectively.

`CN[C@@H]1C(O)[C@@H](O[C@@H]2[C@@H](O)[C@H](O[C@H]3OC(CN)=CC[C@H]3N)[C@@H](N)C[C@H]2N)OC[C@]1(C)O` (stereo partly specified): in experiment [1], the inhibition worked out at 11.9%. Moreover, the score in [2] was found to be 1.54. For the same molecule, the rescue above control in [3] is -2.25. For the same molecule, the cytochrome c release ratio in experiment [4] amounted to 1.22. In [5], the inhibition of aggregation came to 66.2%. The glutamate uptake change in experiment [6] is -12%. The molecule also returned an inclusion score in [11] of 2. The molecule also yielded an aggregation suppression score in [7] of 1.05. Further, in experiment [8], the parasite load remaining is 96.3% (inactive) and 41.6% (inactive). Further, the viability in experiment [8] was 74.6% and 94.8%. The red/green cell ratio (normalised) in experiment [9] is 1.18 (inactive). For the same molecule, the values for the normalised cell number in experiment [9] (setting [12]) and in experiment [9] (setting [13]) were 1.02 and 1.2, respectively. Also, the fold change is 0.967 (inactive) in experiment [10] (setting [14]) and 4.46 in [10] (setting [15]). The results for the cell count in [10] (setting [16]) and in [10] (setting [17]) were 11400 and 11800, respectively.

For `CC(=O)OCC(=O)[C@H]1CCC2C3CCC4=CC(=O)CC[C@]4(C)C3CC[C@@]21C` (stereo partly specified), the inhibition in experiment [1] was -3.1%. Besides, in experiment [2], the score turned out to be 0.92. Besides, in [3], the rescue above control is -2.35. Further, the cytochrome c release ratio in [4] came out at 1.07. The molecule further gave an inhibition of aggregation in [5] of 63.5%. Also, the glutamate uptake change in experiment [6] is 23%. The inclusion score in experiment [11] came to 2.5. In addition, in experiment [7], the aggregation suppression score came out at 0.669. Also, the parasite load remaining in experiment [8] is 44.3% (inactive). In experiment [8], this molecule returned a viability of 97.7%. Besides, the red/green cell ratio (normalised) in [9] was 1.09 (inactive). Besides, the figures for the normalised cell number in [9] (setting [12]) and in [9] (setting [13]) were 1.34 and 1.47, respectively. Further, the results for the fold change in experiment [10] (setting [14]) and in [10] (setting [15]) were 0.848 (inactive) and 2.3, respectively. Moreover, the cell count in experiment [10] (setting [16]) is 9410; in experiment [10] (setting [17]), 11100.

Consider `NC(N)=Nc1nc(CSCC/C(N)=N\S(N)(=O)=O)cs1`, for which the inhibition in [1] is -15%. In [2], this molecule had a score of 1.36. Further, in experiment [3], the rescue above control is -0.31. Also, in experiment [4], the cytochrome c release ratio came to 1.43. For the same molecule, in experiment [5], the inhibition of aggregation turned out to be 82%. Further, in [6], the glutamate uptake change is -4.06%. The same molecule showed an inclusion score in [11] of 1. The aggregation suppression score in [7] is 1.04. Also, the parasite load remaining in [8] is 106% (inactive) and 35.6% (inactive). For the same molecule, the viability in [8] is 69.4% and 84.3%. Also, the red/green cell ratio (normalised) in [9] is 1.13 (inactive). Besides, the normalised cell number was found to be 0.95 in [9] (setting [12]) and 1.07 in [9] (setting [13]). Further, the fold change in [10] (setting [14]) was 0.887 (inactive); in [10] (setting [15]), 1.64. Besides, the cell count worked out at 11500 in [10] (setting [16]) and 12900 in [10] (setting [17]).

`C[C@H](CCC(=O)O)[C@H]1CCC2C3C(CC[C@@]21C)[C@@]1(C)CC[C@@H](O)C[C@H]1C[C@@H]3O` (stereo partly specified): in experiment [1], the inhibition is 20.5%. Also, the score in experiment [2] was -0.02. The same molecule returned a rescue above control in [3] of 3.58. In [4], the cytochrome c release ratio was found to be 1.17. Also, in experiment [5], the inhibition of aggregation came out at 66.7%. In addition, the glutamate uptake change in experiment [6] is -4.34%. The same molecule gave an inclusion score in experiment [11] of 2. This molecule registered an aggregation suppression score in experiment [7] of 0.256. The parasite load remaining in [8] was 50.6% (inactive) and 45.5% (inactive). The viability in experiment [8] was 77.3% and 94.5%. Moreover, the red/green cell ratio (normalised) in experiment [9] is 1.02 (inactive). The values for the normalised cell number in experiment [9] (setting [12]) and in experiment [9] (setting [13]) were 1.05 and 1.08, respectively. In addition, the fold change in experiment [10] (setting [14]) is 0.898 (inactive); in [10] (setting [15]), 1.12. The cell count in experiment [10] (setting [16]) was 11500; in experiment [10] (setting [17]), 12900.

Consider `CCCCCC(=O)O[C@]1(C(C)=O)CCC2C3CCC4=CC(=O)CC[C@]4(C)C3CC[C@@]21C` (stereo partly specified), for which the inhibition in experiment [1] worked out at 18.1%. In [2], this molecule came in with a score of -0.83. Further, the rescue above control in experiment [3] was -3.14. The cytochrome c release ratio in experiment [4] came to 0.32. Further, in experiment [5], the inhibition of aggregation is 35%. In addition, in experiment [6], the glutamate uptake change amounted to 9.62%. Besides, the aggregation suppression score in [7] came to 0.43. For the same molecule, the parasite load remaining in [8] was 13.1% (inactive) and 0.105% (inactive). The viability in experiment [8] was 72.1% and 76.8%. In experiment [9], the red/green cell ratio (normalised) was 1.01 (inactive). The values for the normalised cell number in experiment [9] (setting [12]) and in experiment [9] (setting [13]) were 1.08 and 1.09, respectively. Besides, the fold change is 0.912 (inactive) in [10] (setting [14]) and 1.72 in experiment [10] (setting [15]). For the same molecule, the cell count in experiment [10] (setting [16]) amounted to 7140; in experiment [10] (setting [17]), 7840.

In the case of `CCC(C)C1NC(=O)C(CCNCS(=O)(=O)O)NC(=O)C(NC(=O)C(CCNCS(=O)(=O)O)NC(=O)C(NC(=O)C(CCNCS(=O)(=O)O)NC(=O)CCCCC(C)C)C(C)O)CCNC(=O)C(C(C)O)NC(=O)C(CCNCS(=O)(=O)O)NC(=O)C(CCNCS(=O)(=O)O)NC(=O)C(C(C)CC)NC1=O` (stereo unspecified) ({Heptanoyl(6-Me)}-[ξDab(CH2SO3H)]T[ξDab(CH2SO3H)][Dab][ξDab(CH2SO3H)]II[ξDab(CH2SO3H)][ξDab(CH2SO3H)]T; lactam 4-C; configuration not given here), the inhibition in [1] amounted to 16.7%. For the same molecule, in experiment [2], the score amounted to 0.3. Also, the rescue above control in [3] is 0. Further, the cytochrome c release ratio in [4] is 1.4. The molecule further displayed an inhibition of aggregation in experiment [5] of 59.3%. Further, the glutamate uptake change in experiment [6] is -9.16%. The molecule also came in with an aggregation suppression score in experiment [7] of 0.253. For the same molecule, the parasite load remaining in experiment [8] was 124% (inactive) and 57.4% (inactive). For the same molecule, the viability in [8] is 68.9% and 92.3%. Also, in experiment [9], the red/green cell ratio (normalised) was 1.41 (inactive). Further, the normalised cell number in experiment [9] (setting [12]) came out at 1.02; in experiment [9] (setting [13]), 1.44. Further, the fold change is 0.942 (inactive) in experiment [10] (setting [14]) and 0.679 in experiment [10] (setting [15]). Also, the cell count in [10] (setting [16]) worked out at 11200; in [10] (setting [17]), 11900.

Values taken from PubChem BioAssay.
